Source: PubChem BioAssay
Gli-Sufu antag: Gli-Sufu pathway antagonism; Sufu-KO-LIGHT fibroblasts, Gli luciferase reporter luminescence; inhibition, % at 5 µM; 340,000 compounds, 0.74% hits; AID 588413;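 active = inhibition above about 55%, limit read from the data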;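 also: 0% = DMSO-treated cells and 100% = wells with medium but no cells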
CSC inhib: cancer stem cell inhibition; cancer stem cell-like cells viability, luminescence; inhibition, % at 7.5 µM; 300,000 compounds, 1.1% hits; in the data active = inhibition above about 75%; tested in HMLE shEcad cells
Shn3 3UTR inh: Schnurri-3 reporter inhibition in Clone20 osteoblasts | 360,000 compounds, 0.52% hits | inhibition, % at 12.5 µM | AID 588674 | Clone20 osteoblast Shn3 3'UTR firefly luciferase, 24 h;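 active = mean inhibition of at least 75% with every replicate also reaching 75%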;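 also: 0% = median of neutral control wells and 100% = pilot-screen positive control compound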
PAX8 reporter: inhibitors of PAX8 transcriptional activity in RMG-I cells | RMG-I TPO-luciferase reporter, SteadyGlo, 24 h | inhibition, % at 12.6 µM | 360,000 compounds, 1.2% hits | AID 652154;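 active = mean replicate inhibition at least 60% with every replicate also reaching 60%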;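 also: luciferase light reporting Pax8 driven TPO promoter activity; plate controls were median of neutral control wells for no effect and mitoxantrone controls for full effect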
Mdm2 MdmX PPI: human Mdm2/MdmX binding inhibition; O15151+Q00987; SaOS-2 split-luciferase Mdm2/MdmX complementation, luminescence; inhibition, % at 8 µM; 330,000 compounds, 3% hits; AID 485346;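 active = inhibition of at least 50% at 8 µM in the primary screen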
Target sequence (O15151 whole entry, looked up): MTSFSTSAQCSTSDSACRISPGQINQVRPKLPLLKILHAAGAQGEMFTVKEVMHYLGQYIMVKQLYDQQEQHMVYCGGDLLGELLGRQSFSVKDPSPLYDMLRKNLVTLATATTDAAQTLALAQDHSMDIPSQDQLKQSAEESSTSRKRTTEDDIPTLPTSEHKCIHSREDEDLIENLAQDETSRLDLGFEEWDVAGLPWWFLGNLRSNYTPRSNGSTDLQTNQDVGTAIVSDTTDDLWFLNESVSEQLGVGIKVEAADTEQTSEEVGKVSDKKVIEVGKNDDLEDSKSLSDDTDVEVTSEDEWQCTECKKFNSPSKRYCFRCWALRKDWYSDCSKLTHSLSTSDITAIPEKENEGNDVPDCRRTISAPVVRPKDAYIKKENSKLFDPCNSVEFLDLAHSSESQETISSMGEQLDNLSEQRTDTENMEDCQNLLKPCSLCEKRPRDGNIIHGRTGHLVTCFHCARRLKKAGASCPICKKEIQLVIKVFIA
Target sequence (Q00987 whole entry, looked up): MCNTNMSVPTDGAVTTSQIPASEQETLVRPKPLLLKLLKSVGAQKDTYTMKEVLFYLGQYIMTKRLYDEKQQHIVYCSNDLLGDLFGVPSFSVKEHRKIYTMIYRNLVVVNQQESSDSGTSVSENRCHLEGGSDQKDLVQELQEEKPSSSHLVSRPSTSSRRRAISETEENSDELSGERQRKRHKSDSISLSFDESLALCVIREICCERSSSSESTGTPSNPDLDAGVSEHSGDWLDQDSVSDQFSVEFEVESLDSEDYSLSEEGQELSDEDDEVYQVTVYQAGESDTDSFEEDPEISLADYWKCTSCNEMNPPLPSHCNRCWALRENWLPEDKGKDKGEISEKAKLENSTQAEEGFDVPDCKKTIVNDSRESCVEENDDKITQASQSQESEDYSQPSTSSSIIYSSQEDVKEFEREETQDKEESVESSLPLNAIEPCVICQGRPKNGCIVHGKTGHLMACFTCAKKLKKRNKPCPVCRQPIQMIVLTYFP
Beta cell apopt: beta cell apoptosis inhibition | INS-1E cytokine-induced death, ATP luminescence, 48 h; percent of positive-control rescue, neutral wells zero | AID 435005 | protection from apoptosis, % (test concentration not listed) | 300,000 compounds, 0.8% hits;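 active = Every replicate reaches about 75%, or at least half do and their mean reaches it too, limit read from the data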;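 also: 0% = cytokine-treated negative control wells and 100% = positive control rescue; higher means more ATP so stronger rescue from cytokine killing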
Mdm2 MdmX conf: confirmation of human Mdm2/MdmX interaction inhibitors; shares compounds with Mdm2 MdmX PPI; Mdm2-MdmX binding, luminescent assay; inhibition, % at 8 µM; 10,000 compounds, 55% hits; AID 489028; in the data active = inhibition above about 40%
FLuc counter: counter-screen for Mdm2/MdmX inhibitors: full-length luciferase | 6,200 compounds, 77% hits | shares compounds with Mdm2 MdmX PPI | inhibition, % at 8 µM | AID 504607 | SaOS-2 full-length luciferase counterscreen, luminescence;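 active = mean inhibition at 8 µM reaching about 37%, which flags the compound as non-specific, limit read from the data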;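 also: p53-null SaOS-2 cells with luciferase driven by a doxycycline-inducible promoter; compound on cells about two nights before reading with doxycycline added after day one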
Starred values were filed as active, the others as inactive; ! = not active in a repeat. An excerpt weighted towards active compounds, which were near 4% of everything screened.

COC(=O)c1cc(C)nc2c1C(=O)C(=O)C=C2N1CCOCC1 was read as Gli-Sufu antag 10, CSC inhib 51, Shn3 3UTR inh 99*, PAX8 reporter 106*, Mdm2 MdmX PPI 65*, Beta cell apopt 104* and Mdm2 MdmX conf 26.
`Cc1ccc(C(=O)N2CCCCC2)cc1NC1=C(Cl)C(=O)N(Cc2ccccc2)C1=O` gave Gli-Sufu antag -6, Shn3 3UTR inh 28, PAX8 reporter 72*, Mdm2 MdmX PPI 56*, Mdm2 MdmX conf 50* and FLuc counter 64*.
For COc1ccc2cc3c(N)nn(C(=O)c4ccc(Cl)c([N+](=O)[O-])c4)c3nc2c1 the results were Gli-Sufu antag -15, CSC inhib -5, Shn3 3UTR inh 10, PAX8 reporter 0, Mdm2 MdmX PPI 83*, Beta cell apopt -17, Mdm2 MdmX conf 88* and FLuc counter 57*.
For COc1ccc(NC(=O)N(C)C[C@H]2Oc3c(NC(=O)c4cc(C)nn4C)cccc3C(=O)N([C@H](C)CO)C[C@@H]2C)cc1 the results were PAX8 reporter -11.
Screening N/C(=N\OC(=O)Nc1ccc(Cl)cc1)c1ncc(C(F)(F)F)cc1Cl returned Gli-Sufu antag 8, Shn3 3UTR inh 2, Mdm2 MdmX PPI 27 and Beta cell apopt -4.
For CCc1nnc(NC(=O)CSc2nc(-c3ccccc3)c(-c3ccccc3)o2)s1 the results were Gli-Sufu antag -9, CSC inhib 48, Shn3 3UTR inh -6, PAX8 reporter -7, Mdm2 MdmX PPI 55*, Mdm2 MdmX conf 42* and FLuc counter 92*.
`CO[C@H]1CN(C)C(=O)c2ccc(NC(=O)c3ccc(-c4ccccc4)cc3)cc2OC[C@H](C)NC[C@@H]1C` gave PAX8 reporter 50.
Screening CCc1nc(NC2CCCCC2)c(C#N)c2c1COC(C)(C)C2 returned Gli-Sufu antag -3, CSC inhib 3, Shn3 3UTR inh 20, Mdm2 MdmX PPI -17 and Beta cell apopt 1.
`CCN1/C(=C/c2ccc3ccccc3[n+]2CC)C=Cc2ccccc21` gave Gli-Sufu antag 92*, CSC inhib 44, Shn3 3UTR inh 91*, Mdm2 MdmX PPI 89*, Beta cell apopt 108*, Mdm2 MdmX conf 81* and FLuc counter 21.
`COc1cccc(CNC(=O)CCNC(=O)c2ccco2)c1` gave Gli-Sufu antag -7, CSC inhib -1, Shn3 3UTR inh -2, PAX8 reporter 1, Mdm2 MdmX PPI 12 and Beta cell apopt -4.
CC(=O)NC(c1ccc(C)cc1)c1cc([N+](=O)[O-])c2cccnc2c1O (stereo not drawn) was read as Gli-Sufu antag 13, CSC inhib 104*, Shn3 3UTR inh 45, PAX8 reporter 1, Mdm2 MdmX PPI 68*, Beta cell apopt 71, Mdm2 MdmX conf 68* and FLuc counter 25.
N#Cc1ccc(-c2csc(NNC(=O)c3ccc(Br)cc3)n2)cc1 was read as Gli-Sufu antag 1, CSC inhib 9, Shn3 3UTR inh 8, Mdm2 MdmX PPI 77*, Beta cell apopt 78*, Mdm2 MdmX conf 59* and FLuc counter 10.
For O=C(Nc1ccc(Oc2ncnc3cc(Cl)ccc23)nc1)c1cccs1 the results were Gli-Sufu antag 4, CSC inhib 0, Shn3 3UTR inh -9, PAX8 reporter 17, Mdm2 MdmX PPI 78*, Beta cell apopt 54, Mdm2 MdmX conf 73* and FLuc counter 102*.
For COC(=O)c1c(-c2ccc(C)cc2)csc1NC(=O)c1c(-c2ccccc2)noc1C the results were CSC inhib 32, PAX8 reporter 15, Mdm2 MdmX PPI 79*, Mdm2 MdmX conf 80* and FLuc counter 39*.
Screening CCN(c1ccccc1)S(=O)(=O)c1ccc(C(=O)NC2CCCCC2)cc1 returned Shn3 3UTR inh 14 and PAX8 reporter 13.
For Cc1ccc(CC(=O)NCc2ccc(F)cc2)cc1 the results were Gli-Sufu antag -15, CSC inhib -17, Shn3 3UTR inh -29, PAX8 reporter -4, Mdm2 MdmX PPI 58*, Beta cell apopt -4, Mdm2 MdmX conf 48* and FLuc counter 59*.
Screening O=C(N[C@H]1CC[C@H](CCNS(=O)(=O)Cc2ccccc2)O[C@H]1CO)c1ccc2c(c1)OCO2 returned PAX8 reporter 6.
For CC[C@H](C)Cc1cn([C@@H](CCCN=C(NC(=O)OC(C)(C)C)NC(=O)OC(C)(C)C)C(=O)NCCCCCCCCCCC(=O)N2CCN(C(=O)OC(C)(C)C)CC2)nn1 the results were Gli-Sufu antag 33, CSC inhib 43, Shn3 3UTR inh 29, Mdm2 MdmX PPI 66*, Beta cell apopt 39 and Mdm2 MdmX conf 32.
Screening CCC(=O)N1CC(=O)N2[C@H](CO)[C@@H](c3ccc(C#Cc4cccc(OC)c4)cc3)[C@H]2C1 returned PAX8 reporter -34.
For Cn1c(=N)c(S(=O)(=O)c2ccccc2)cc2c(=O)n3ccccc3nc21 the results were Gli-Sufu antag 15, CSC inhib -4, Shn3 3UTR inh 9, Mdm2 MdmX PPI 22 and Beta cell apopt 3.
For O=c1c2ccc(Cl)cc2nc(-c2cccc(C(F)(F)F)c2)n1O the results were Gli-Sufu antag 26, CSC inhib -6, Shn3 3UTR inh 20, Mdm2 MdmX PPI 88*, Beta cell apopt 51 and Mdm2 MdmX conf 39.
For O=C(C[C@H]1CC[C@@H]2[C@H](COC[C@H](O)CN2C(=O)c2cnccn2)O1)NCc1ccccc1 the results were PAX8 reporter 0.
Screening COc1ccc([N+](=O)[O-])cc1NC(=O)CSCc1ccc(Br)cc1 returned Gli-Sufu antag 10, Shn3 3UTR inh 13, PAX8 reporter 22, Mdm2 MdmX PPI 51*, Beta cell apopt -3 and Mdm2 MdmX conf -3.
`CC(=O)Nc1ccc(S(=O)(=O)N(C)c2ccc(OCC(=O)Nc3ccccc3C(C)=O)cc2)cc1` gave Gli-Sufu antag 9, Shn3 3UTR inh 20, PAX8 reporter 33 and Mdm2 MdmX PPI 13.
For COc1ccc(NC(=O)N(C)C[C@@H]2Oc3ccc(NC(=O)Cc4ccccc4)cc3CC(=O)N([C@H](C)CO)C[C@@H]2C)cc1 the results were PAX8 reporter -1.
CCc1ccc2nc(N(CCCN(C)C)C(=O)c3ccc(C(=O)c4ccccc4)cc3)sc2c1 was read as Gli-Sufu antag 12, CSC inhib 24, Shn3 3UTR inh -30, PAX8 reporter -96, Mdm2 MdmX PPI 74*, Beta cell apopt 2 and Mdm2 MdmX conf 21.
Screening COc1cc(NC(=O)c2csc(N)n2)cc(C(=O)Nc2cccc(C(F)(F)F)c2)c1 returned Gli-Sufu antag 9, CSC inhib 88*, Shn3 3UTR inh -13, PAX8 reporter 82*!, Mdm2 MdmX PPI 59*, Beta cell apopt 19, Mdm2 MdmX conf 57* and FLuc counter 60*.
`CC(C)NC(=O)Nc1ccc2c(c1)C(=O)N([C@H](C)CO)C[C@H](C)[C@@H](CN(C)C(=O)NC(C)C)OCCCC[C@@H](C)O2` gave PAX8 reporter -6.
